Key:
Assay in all cases: log2 ratio of Biotin-Ahx-Ub-VS probe labelling (fragment/DMSO); higher = less target engagement (more negative = stronger competition), active = hit call of the paper (q ≤ 0.05, log2 ratio ≤ -1)
Conditions in all cases: compound concentration: 200 uM; treatment time: 3 h
USP19 = biological target: T1, USP19 (UniProt O94966)
T1 sequence (whole entry): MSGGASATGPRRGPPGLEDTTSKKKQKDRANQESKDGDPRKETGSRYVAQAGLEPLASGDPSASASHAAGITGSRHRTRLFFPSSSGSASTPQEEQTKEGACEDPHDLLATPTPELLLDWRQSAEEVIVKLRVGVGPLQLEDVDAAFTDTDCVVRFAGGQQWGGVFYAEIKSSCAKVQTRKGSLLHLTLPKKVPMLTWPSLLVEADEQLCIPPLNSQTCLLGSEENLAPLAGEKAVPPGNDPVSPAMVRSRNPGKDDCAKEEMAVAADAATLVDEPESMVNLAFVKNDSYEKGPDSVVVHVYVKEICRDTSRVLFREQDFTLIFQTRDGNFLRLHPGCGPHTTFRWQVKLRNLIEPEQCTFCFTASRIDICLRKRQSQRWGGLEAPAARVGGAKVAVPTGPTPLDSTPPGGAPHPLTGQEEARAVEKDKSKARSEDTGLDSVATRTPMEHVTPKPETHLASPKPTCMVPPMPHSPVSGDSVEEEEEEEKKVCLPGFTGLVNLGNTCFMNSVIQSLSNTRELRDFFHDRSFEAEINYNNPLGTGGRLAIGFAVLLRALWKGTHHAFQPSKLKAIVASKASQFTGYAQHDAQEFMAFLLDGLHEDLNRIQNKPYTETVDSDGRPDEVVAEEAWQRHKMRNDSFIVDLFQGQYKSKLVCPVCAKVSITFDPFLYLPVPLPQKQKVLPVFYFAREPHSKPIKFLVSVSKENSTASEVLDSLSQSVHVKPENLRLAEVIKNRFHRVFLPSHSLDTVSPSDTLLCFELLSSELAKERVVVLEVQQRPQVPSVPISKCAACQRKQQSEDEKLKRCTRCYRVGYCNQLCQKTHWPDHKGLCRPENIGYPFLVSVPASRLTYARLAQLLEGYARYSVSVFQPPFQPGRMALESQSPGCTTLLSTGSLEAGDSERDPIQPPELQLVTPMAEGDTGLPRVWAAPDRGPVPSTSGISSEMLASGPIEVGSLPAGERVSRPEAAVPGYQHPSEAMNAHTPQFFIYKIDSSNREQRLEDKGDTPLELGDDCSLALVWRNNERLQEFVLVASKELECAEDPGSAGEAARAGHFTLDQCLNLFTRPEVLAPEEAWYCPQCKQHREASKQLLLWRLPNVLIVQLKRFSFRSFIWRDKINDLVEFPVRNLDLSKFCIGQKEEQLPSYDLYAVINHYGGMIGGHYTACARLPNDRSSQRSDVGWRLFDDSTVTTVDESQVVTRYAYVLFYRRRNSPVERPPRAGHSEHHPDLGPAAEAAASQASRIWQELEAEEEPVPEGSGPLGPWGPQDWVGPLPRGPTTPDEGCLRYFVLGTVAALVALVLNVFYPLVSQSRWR
Procedure, shortened: (§1)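 Fragment (200 µM) or vehicle was incubated for 3 h with triplicate HEK293T lysate samples of 495 µg, which were then treated with Biotin-Ahx-Ub-VS at 0.5 µM final for 1 h. Labelled DUBs were enriched on NeutrAvidin, digested with LysC and trypsin, and analysed by diaPASEF LC-MS/MS. Values are average log2 fragment/vehicle ratios from an unpaired t-test on global-median-normalised Spectronaut label-free quantities, using proteins with ≥2 unique peptides.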

USP24 = USP24 (UniProt Q9UPU5)
USP24, sequence (Q9UPU5 whole entry): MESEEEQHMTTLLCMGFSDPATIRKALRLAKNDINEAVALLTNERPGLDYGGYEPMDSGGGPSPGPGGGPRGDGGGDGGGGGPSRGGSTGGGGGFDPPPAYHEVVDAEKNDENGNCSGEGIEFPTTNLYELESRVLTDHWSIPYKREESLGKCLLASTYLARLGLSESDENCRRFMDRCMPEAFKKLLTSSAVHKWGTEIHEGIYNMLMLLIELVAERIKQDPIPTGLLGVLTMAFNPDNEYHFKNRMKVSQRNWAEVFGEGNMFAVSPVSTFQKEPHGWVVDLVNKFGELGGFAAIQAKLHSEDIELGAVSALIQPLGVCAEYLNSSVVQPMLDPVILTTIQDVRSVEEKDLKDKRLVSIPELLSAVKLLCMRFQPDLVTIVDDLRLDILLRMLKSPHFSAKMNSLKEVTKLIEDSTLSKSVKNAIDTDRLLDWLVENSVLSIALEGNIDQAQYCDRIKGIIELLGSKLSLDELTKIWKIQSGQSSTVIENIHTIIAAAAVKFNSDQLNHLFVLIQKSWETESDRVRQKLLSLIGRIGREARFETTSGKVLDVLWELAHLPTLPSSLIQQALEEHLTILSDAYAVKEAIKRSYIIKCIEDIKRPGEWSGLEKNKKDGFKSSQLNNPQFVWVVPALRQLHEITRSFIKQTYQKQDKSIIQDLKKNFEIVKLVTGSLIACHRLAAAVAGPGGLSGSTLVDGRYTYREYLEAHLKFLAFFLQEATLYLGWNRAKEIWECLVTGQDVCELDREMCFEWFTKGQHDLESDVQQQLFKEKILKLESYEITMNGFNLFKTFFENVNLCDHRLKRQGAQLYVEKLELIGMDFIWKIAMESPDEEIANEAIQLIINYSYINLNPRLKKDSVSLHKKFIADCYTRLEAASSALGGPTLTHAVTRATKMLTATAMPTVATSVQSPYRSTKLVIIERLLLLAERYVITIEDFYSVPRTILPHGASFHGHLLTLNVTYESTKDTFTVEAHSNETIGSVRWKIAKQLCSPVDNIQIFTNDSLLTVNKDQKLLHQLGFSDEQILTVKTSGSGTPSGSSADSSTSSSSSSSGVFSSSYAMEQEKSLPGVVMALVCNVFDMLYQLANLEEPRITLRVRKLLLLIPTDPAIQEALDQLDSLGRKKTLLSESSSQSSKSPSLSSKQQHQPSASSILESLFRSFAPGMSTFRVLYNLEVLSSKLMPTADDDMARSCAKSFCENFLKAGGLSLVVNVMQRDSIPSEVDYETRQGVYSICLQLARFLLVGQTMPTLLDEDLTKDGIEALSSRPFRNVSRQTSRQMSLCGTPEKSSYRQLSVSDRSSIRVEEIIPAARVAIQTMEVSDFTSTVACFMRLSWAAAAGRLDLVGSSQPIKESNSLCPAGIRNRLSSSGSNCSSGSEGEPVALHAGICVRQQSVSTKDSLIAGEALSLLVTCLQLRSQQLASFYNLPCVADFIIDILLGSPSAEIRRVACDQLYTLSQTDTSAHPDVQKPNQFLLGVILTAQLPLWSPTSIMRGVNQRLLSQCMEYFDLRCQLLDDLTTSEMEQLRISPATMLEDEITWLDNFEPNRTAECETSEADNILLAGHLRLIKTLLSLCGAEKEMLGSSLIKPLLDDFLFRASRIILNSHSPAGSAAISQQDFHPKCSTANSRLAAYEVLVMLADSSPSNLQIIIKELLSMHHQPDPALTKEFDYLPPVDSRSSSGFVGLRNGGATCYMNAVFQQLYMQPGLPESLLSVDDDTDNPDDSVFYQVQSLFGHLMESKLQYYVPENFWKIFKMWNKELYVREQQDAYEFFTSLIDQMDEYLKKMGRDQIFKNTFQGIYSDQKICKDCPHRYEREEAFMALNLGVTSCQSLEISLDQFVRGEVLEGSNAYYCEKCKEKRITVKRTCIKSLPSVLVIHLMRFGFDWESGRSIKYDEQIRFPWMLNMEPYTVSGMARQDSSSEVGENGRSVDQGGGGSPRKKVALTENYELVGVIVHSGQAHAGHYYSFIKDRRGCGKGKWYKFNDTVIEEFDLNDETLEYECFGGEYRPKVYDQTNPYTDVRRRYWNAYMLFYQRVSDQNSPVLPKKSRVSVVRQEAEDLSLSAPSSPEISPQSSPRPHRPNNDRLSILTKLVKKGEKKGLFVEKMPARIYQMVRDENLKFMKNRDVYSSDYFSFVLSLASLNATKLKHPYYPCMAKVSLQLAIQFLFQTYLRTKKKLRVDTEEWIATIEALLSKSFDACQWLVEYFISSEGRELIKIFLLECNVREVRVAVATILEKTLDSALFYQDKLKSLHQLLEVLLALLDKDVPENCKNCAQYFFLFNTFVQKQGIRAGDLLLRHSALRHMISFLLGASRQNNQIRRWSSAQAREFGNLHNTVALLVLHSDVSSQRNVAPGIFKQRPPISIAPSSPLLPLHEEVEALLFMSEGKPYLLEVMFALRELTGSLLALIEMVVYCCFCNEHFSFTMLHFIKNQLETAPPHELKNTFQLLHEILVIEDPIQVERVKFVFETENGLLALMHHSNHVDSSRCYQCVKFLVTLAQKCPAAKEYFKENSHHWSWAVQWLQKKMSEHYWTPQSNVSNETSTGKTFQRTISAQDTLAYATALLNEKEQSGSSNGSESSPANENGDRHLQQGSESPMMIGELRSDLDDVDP
Procedure, shortened: as §1

USP25 = biological target: T2, USP25 (UniProt Q9UHP3)
T2 sequence (whole entry): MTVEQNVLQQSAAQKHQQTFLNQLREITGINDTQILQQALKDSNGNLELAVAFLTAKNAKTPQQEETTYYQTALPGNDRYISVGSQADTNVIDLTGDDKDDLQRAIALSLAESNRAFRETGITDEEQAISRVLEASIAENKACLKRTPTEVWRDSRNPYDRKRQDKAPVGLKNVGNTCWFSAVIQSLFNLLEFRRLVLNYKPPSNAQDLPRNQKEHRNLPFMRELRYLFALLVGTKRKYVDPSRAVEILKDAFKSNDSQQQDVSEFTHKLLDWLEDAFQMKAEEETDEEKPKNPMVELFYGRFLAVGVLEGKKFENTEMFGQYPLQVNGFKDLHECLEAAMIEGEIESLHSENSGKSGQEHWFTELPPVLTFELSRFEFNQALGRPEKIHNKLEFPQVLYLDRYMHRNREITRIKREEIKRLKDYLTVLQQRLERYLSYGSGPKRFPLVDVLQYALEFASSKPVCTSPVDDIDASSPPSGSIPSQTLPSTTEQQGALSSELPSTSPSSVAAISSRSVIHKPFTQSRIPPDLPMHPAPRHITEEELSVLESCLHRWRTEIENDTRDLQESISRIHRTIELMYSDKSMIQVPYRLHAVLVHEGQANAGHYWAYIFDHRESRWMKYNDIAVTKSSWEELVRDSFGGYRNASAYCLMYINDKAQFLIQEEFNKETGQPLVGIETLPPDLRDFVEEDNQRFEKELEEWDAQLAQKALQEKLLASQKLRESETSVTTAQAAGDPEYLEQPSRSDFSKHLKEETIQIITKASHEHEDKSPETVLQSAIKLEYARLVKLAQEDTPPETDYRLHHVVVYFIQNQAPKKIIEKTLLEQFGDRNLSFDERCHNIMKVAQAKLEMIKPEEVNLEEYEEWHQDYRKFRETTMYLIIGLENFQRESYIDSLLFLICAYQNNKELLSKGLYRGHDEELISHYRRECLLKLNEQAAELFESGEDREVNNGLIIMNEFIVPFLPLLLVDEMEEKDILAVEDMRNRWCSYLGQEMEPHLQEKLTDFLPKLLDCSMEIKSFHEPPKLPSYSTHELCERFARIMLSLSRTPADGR
Procedure, shortened: as §1

USP28 = biological target: T3, USP28 (UniProt Q96RU2)
T3 sequence (whole entry): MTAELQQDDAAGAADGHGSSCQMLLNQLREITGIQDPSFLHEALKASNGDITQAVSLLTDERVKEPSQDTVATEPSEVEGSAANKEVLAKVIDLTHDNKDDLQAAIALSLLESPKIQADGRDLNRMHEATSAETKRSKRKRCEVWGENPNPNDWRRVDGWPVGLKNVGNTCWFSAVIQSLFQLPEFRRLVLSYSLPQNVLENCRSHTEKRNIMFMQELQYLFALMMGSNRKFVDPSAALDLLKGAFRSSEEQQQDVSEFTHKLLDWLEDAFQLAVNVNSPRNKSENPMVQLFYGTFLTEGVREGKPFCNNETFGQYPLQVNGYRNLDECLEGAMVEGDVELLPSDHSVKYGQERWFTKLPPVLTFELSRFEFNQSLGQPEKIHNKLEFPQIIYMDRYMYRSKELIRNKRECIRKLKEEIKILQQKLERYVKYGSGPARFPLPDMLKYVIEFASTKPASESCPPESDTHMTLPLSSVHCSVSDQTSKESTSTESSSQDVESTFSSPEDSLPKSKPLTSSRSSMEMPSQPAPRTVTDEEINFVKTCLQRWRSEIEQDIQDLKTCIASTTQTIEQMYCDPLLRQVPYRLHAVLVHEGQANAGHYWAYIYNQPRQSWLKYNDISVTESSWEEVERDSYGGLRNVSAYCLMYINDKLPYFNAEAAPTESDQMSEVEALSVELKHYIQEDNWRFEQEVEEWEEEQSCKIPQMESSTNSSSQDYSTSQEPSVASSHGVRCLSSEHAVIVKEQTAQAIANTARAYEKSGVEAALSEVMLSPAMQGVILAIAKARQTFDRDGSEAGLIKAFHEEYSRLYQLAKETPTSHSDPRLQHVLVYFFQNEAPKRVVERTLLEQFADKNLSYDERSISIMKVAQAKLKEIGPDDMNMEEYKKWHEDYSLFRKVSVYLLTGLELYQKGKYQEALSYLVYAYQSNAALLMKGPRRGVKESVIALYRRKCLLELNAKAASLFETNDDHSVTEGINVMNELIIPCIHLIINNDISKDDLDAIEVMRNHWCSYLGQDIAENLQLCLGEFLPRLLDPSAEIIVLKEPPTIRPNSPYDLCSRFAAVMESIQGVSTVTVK
Procedure, shortened: as §1

Measured: log2 ratio of Biotin-Ahx-Ub-VS probe labelling

Cl.Cn1cnc2cc(CNC(=O)CCl)ccc21
inactive: USP19 -0.154 | USP24 -0.0163 | USP25 -0.177 | USP28 -0.154
